Test [1] in a line: inhibitors of TNFa-induced NFkB p65 translocation, primary screen, imaging, HUVEC, MLSMR starter and 10KST1 sets (AID 438;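 active = inhibition above 20% together with a positive visual image hit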;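 also: compound added about 3h40 before a 20 min TNFalpha stimulation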;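 as to inhibition: signal is the nuclear over cytoplasmic p65 intensity ratio per well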). Particulars: HUVEC TNFa-induced p65 nuclear translocation; cell count: measured here: nuclei count (cytotoxicity indicator), at 2.08 µM; inhibition: at 2 µM, stronger effect = higher value, 0% TNFa-plus-vehicle, 100% no-TNFa wells.
Test [2] in a line: reduction of polyQ htt aggregates in cells – imaging, exon1htt(103Q)mCFP cells, high-content imaging, primary screen (AID 483;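 active = visual image review flags a hit and inhibition of aggregation exceeds 20%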;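 also: compound exposure lasted 3 days before fixation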;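 as to nuclei count: percent of the per-plate median nuclei count of sample wells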). Particulars: exon1htt(103Q)mCFP cell line, aggregate imaging, at 2 µM; inhibition of aggregation: stronger effect = higher value; nuclei count: measured here: cell count, toxicity.
The nature of test [3]: endothelial E-selectin expression blockers – imaging, HUVEC, immunofluorescence, MLSMR starter and 10KST1 sets, primary screen (AID 487;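 active = visually confirmed hit in the image check and inhibition above 20%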;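 as to inhibition: signal is fraction of cell area covered by stained E-selectin grains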;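 as to nuclei count: 100% = median nuclei count of all wells on the same plate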). Particulars: HUVEC TNFalpha-induced E-selectin immunofluorescence imaging, at 2 µM; inhibition: stronger effect = higher value; nuclei count: measured here: cell number, toxicity.
Test [4] in a line: Primary imaging screen for DUSP6 inhibitors that restore phospho-Erk in transfected HeLa cells, chemical complementation (AID 609;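 active = compounds giving at least 50% inhibition in the cell-based MKP-3 phosphatase rescue imaging test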;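 as to inhibition: phospho-Erk level distribution per well compared with pooled transfected vehicle control wells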). Particulars: HeLa MKP-3 transfected, phospho-Erk imaging KS statistic, at 10 µM, cells stimulated with TPA for 15 min.
For test [5], the target named is Dual specificity protein phosphatase 6 (Homo sapiens) (UniProt Q16828). The test is described as above. Particulars: HeLa MKP-3 transfected, phospho-Erk imaging KS statistic; at 10 µM; stronger effect = higher value; cells stimulated with TPA for 15 min.
In test [6] the target is Voltage-gated potassium channel subunit beta-2 (Rattus norvegicus) (UniProt P62483). Briefly: inhibitors of rat Kvbeta2 reductase activity – biochemical, NADPH fluorescence, primary screen (AID 622;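 active = fluorescence slope higher than the sample average by over 3 SD, cut at about -0.22 in these data, passing the limit was not always enough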;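 also: slope of raw intensity against log time taken from 70 to 1610 s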). Particulars: recombinant KvBeta, 4-cyanobenzaldehyde reduction, at 10 µM, stronger effect = higher value.
The target is the same in test [7]. Briefly: enhancers of rat Kvbeta2 NADPH turnover – biochemical, NADPH fluorescence, primary screen (AID 623).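 Also: fluorescence intensity change per second fitted from 20 to 320 s.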 Particulars: Recombinant KvBeta, NADPH fluorescence decrease slope, 10 min; at 10 µM; stronger effect = lower value.
Test [8] concerns the target Muscarinic acetylcholine receptor M4 (Homo sapiens) (UniProt P08173). Briefly: M4-linked GIRK flux change, two-sided – cell-based, HEK293 M4/GIRK, thallium flux, BTC-AM, M4 allosteric agonist project, primary screen (AID 625;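 active = fluorescence slope after compound addition differing from the mean of all tested samples at 99.7% confidence, mostly higher but some lower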;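 also: thallium influx through GIRK channels coupled to M4 in HEK293 cells with BTC-AM dye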). Particulars: at 10 µM, actives lie on both sides.
Test [9] can be described thus: inhibitors of larval lipid processing in zebrafish, primary screen, whole organism, PED6 fluorescence, gall bladder and intestine (AID 686;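 active = a full or partial loss of lipid-probe fluorescence in the fish gall bladder, intestine or both, judged by eye; inactive = no fluorescence loss, or compound toxic to the fish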;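 also: larvae 5 to 7 days old with five fish per well; signal comes from phospholipase A2 cleavage of quenched PED6 carried via bile; overnight exposure to compound and PED6 before scoring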). Particulars: Zebrafish larvae PED6 lipid processing, fluorescence scoring; screened at 20 µM (by protocol).
The nature of test [10]: loss of swimming-algae plug formation – whole organism, Chlamydomonas reinhardtii, WT vs cilia-less mutant, absorbance, 96-well, primary screen (AID 463189;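 active = inhibition at or above 50% relative to wild type and mutant plate controls; inactive = inhibition below 50%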;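 also: 0% = wild type cc124 cells in DMSO and 100% = ciliumless bld1 mutant cells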). The settings on record: Chlamydomonas reinhardtii gravitaxis, OD600 absorbance, 2 days; at 10 µM; stronger effect = higher value.
The nature of test [11]: blockers of RIG-like receptor reporter activation – cell-based, Sendai virus stimulus, luciferase, 10K MLSCN set, TLR/RLR signaling modifier project, primary screen (AID 602276;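 active = inhibition at or above 50% at 10 µM; inactive = inhibition below 50%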;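 also: firefly luciferase from ISG56 promoter only with Renilla not read in this screen; 0% = Sendai virus plus DMSO and 100% = medium plus DMSO without virus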). The settings on record: HEK293 RL24 IRF3 luciferase reporter, at 10 µM, stronger effect = higher value. (In general: Reporter assays use an easily measured gene product as a stand-in for the process of interest.)

Test [12] is described as follows: TLR3 IRF3 reporter activation blockers – cell-based, poly I:C stimulus, luciferase, 10K MLSCN set, primary screen (AID 602277;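 active = inhibition of the reporter signal at or above 50%; inactive = inhibition below 50%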). The settings on record: HEK293-TLR3 RL24 IRF3 luciferase reporter, at 10 µM, stronger effect = higher value.
The mark [13] stands for this setting: measured here: cell density z-score.
The mark [14] stands for this setting: measured here: nuclear c-Myc green intensity z-score.
The mark [15] stands for this setting: measured here: nuclear pErk red intensity z-score, stronger effect = higher value.

Broadly, the inhibition is the relative decrease from the control value, in per cent.

SMILES strings stand for the structures. Calls of active or inactive are those of the source.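 The calls were made as follows, unless noted: active = NADPH fluorescence slope more negative than the mean of all samples by about 3 SD, 99.7% confidence; inactive = the rest.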

Chain of Muscarinic acetylcholine receptor M4 (Homo sapiens) (P08173 whole entry, looked up): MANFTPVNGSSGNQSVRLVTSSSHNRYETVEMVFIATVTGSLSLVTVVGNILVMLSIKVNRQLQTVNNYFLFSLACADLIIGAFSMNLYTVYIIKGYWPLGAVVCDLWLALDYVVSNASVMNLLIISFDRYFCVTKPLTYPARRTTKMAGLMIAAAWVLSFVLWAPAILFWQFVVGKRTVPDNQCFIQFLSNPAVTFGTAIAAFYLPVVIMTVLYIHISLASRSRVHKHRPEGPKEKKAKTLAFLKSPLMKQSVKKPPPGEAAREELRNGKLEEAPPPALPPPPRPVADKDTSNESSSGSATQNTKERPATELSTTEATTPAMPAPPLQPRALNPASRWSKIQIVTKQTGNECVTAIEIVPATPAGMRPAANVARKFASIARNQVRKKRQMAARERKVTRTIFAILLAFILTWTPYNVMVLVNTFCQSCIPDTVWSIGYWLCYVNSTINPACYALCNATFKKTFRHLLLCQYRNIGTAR
Chain of Voltage-gated potassium channel subunit beta-2 (Rattus norvegicus) (P62483 whole entry, looked up): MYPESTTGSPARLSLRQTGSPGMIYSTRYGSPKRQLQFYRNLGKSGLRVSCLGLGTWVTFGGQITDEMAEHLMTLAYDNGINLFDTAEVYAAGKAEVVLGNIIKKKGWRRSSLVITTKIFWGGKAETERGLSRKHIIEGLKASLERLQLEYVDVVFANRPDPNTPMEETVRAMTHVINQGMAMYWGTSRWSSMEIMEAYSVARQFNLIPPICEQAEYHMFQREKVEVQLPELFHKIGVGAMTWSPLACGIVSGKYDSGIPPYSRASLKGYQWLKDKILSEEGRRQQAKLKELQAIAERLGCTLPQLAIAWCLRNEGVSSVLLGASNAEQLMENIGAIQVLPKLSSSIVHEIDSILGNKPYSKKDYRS
Chain of Dual specificity protein phosphatase 6 (Homo sapiens) (Q16828 whole entry, looked up): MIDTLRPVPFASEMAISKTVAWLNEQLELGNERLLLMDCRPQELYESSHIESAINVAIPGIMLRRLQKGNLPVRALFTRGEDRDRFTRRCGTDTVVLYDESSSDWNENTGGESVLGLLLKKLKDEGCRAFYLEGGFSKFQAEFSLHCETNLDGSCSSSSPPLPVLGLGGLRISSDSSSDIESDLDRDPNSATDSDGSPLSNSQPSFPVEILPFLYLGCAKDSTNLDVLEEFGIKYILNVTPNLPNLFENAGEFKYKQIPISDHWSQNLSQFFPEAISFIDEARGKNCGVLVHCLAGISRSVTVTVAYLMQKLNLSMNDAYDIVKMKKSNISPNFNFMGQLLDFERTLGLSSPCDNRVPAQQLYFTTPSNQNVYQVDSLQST

Turning to `OCCNc1ncnc2c1c(-c1ccccc1)c(-c1ccccc1)n2Cc1ccco1`, the cell count in test [1] was 567. Further, the inhibition is -6.9% (inactive) in test [1]; 13.3% (inactive) in [3]; -2.91% (inactive) in test [5]; 46.8% (inactive) in test [10]; 12.3% (inactive) in test [11]; -0.125% (inactive) in [12]. Further, the inhibition of aggregation in [2] was 1.6% (inactive). Moreover, the nuclei count was 114% in [2] and 91.6% in test [3]. Moreover, the figures for the z-score in [4] (setting [13]), in [4] (setting [14]) and in test [4] (setting [15]) were -1.86, -1.32 and -1.52, respectively. The fluorescence slope in [6] is -0.472 (inactive); in test [8], 0.0047 (inactive). Further, in test [7], the NADPH fluorescence slope was -6.4e-05 (inactive). In addition, in [9], the molecule was called inactive.
As to `COc1ccc2c(c1)C1(C)CC(C)(C)N2C(=O)N1c1ccccc1` (configuration not stated), the cell count in [1] amounted to 585. Also, the inhibition was -8.2% (inactive) in [1]; -32.4% (inactive) in [3]; -3.95% (inactive) in test [5]; 4.76% (inactive) in test [10]; 12% (inactive) in test [11]; 23.1% (inactive) in test [12]. Also, in test [2], the inhibition of aggregation was -18.9% (inactive). Moreover, the nuclei count in [2] was found to be 111%; in [3], 110%. The values for the z-score in test [4] (setting [13]), in [4] (setting [14]) and in [4] (setting [15]) were 0.165, -1.42 and -0.582, respectively. The figures for the fluorescence slope in test [6] and in test [8] were -0.461 (inactive) and 0.0047 (inactive), respectively. Besides, the NADPH fluorescence slope in test [7] is -4.8e-05 (inactive). The molecule was called inactive in test [9].
In the case of `CCOC(=O)c1ccc(N=Cc2nc(-c3ccccc3)oc2OC(C)=O)cc1`, in test [1], the cell count came to 794. Besides, the inhibition in test [1] was -6.6% (inactive); in [3], -0.4% (inactive); in [5], 11.3% (inactive); in test [10], 23.8% (inactive); in [11] it was 4.63% (inactive); in test [12], 11.1% (inactive). Also, the inhibition of aggregation in test [2] is -2.7% (inactive). Besides, the results for the nuclei count in test [2] and in [3] were 98.2% and 120%, respectively. The z-score in test [4] (setting [13]) is 0.0584; in test [4] (setting [14]) it was 0.0892; in [4] (setting [15]), -0.36. For the same molecule, the values for the fluorescence slope in [6] and in test [8] were -0.395 (inactive) and 0.00761 (inactive), respectively. Also, in test [7], the NADPH fluorescence slope is -5.5e-05 (inactive). Moreover, the outcome in test [9] is “inactive; toxic”.
For the molecule `C/C(=C\C(=O)O)CC(=O)O`, the cell count in test [1] was found to be 333. Besides, the inhibition in test [1] is -2.6% (inactive); in test [3], -133% (inactive); in test [5] it was 19.4% (inactive); in test [10], -0.382% (inactive); in test [11] it was 2.17% (inactive); in test [12], 13.5% (inactive). Further, in [2], the inhibition of aggregation is 25.8% (inactive). Besides, the figures for the nuclei count in test [2] and in test [3] were 93.1% and 117%, respectively. Moreover, the z-score in test [4] (setting [13]) is 0.304; in [4] (setting [14]), -0.204; in [4] (setting [15]), -2.54. In addition, the results for the fluorescence slope in [6] and in [8] were -0.486 (inactive) and 0.00465 (inactive), respectively. In test [7], the NADPH fluorescence slope is -0.000131 (inactive). Besides, the result in test [9] was inactive.
Take `COc1ccccc1N=Cc1nc(-c2ccccc2)oc1OC(C)=O`: the cell count in test [1] came to 451. The inhibition in [1] was -8.2% (inactive); in test [3], -86.5% (inactive); in [5], 13.2% (inactive); in [10], 23% (inactive); in test [11], 18.8% (inactive); in test [12] it was 40.5% (inactive). For the same molecule, in test [2], the inhibition of aggregation is -25.8% (inactive). Moreover, the figures for the nuclei count in [2] and in test [3] were 84.2% and 132%, respectively. The values for the z-score in [4] (setting [13]), in [4] (setting [14]) and in [4] (setting [15]) were 0.537, -1.18 and 0.127, respectively. Further, the fluorescence slope in [6] was -0.347 (inactive); in [8] it was 0.00675 (inactive). Further, the NADPH fluorescence slope in test [7] was -5.8e-05 (inactive). The outcome in test [9] was inactive.
`CCOC(=O)c1[nH]c2ccc(Br)cc2c1NC(=O)CNC`: the cell count in test [1] worked out at 737. The inhibition in [1] is 5.1% (inactive); in [3], -29% (inactive); in [5] it was 11.9% (inactive); in test [10], -9.05% (inactive); in test [11] it was 18.6% (inactive); in test [12], 33.1% (inactive). In addition, the inhibition of aggregation in test [2] is -0.9% (inactive). For the same molecule, the nuclei count in test [2] was found to be 113%; in test [3], 141%. For the same molecule, the results for the z-score in test [4] (setting [13]), in test [4] (setting [14]) and in test [4] (setting [15]) were -0.195, 0.821 and 0.769, respectively. In addition, the fluorescence slope in [6] was -0.518 (inactive); in [8], 0.00596 (inactive). Also, the NADPH fluorescence slope in test [7] is -6.6e-05 (inactive). Also, the molecule was classed as inactive in [9].

These data come from PubChem BioAssay.
